# Records with an inconclusive call do not appear. A call without a number means that no potency is given here. Calls of active or inactive are those of the source. Unless noted, calls come from the whole dose curve; as a rule, active = well fitted curve in the direction sought with a large enough effect; inconclusive = small, poorly fitted or top-dose-only effect, or another doubt; inactive = no such curve, though single readings can be large; an effect the other way counts as inactive or inconclusive.
# What was measured:
# [1] = target: Cytochrome P450 3A4 (Homo sapiens) (UniProt P08684); assay: qHTS Assay for Inhibitors and Substrates of Cytochrome P450 3A4 (AID 884); note: nearly all actives have a fitted effect of over 50% in size
# Summary of the method: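 20 nM human CYP3A4 with 25 uM Luciferin-PPXE (at KM) in 200 mM KPO4, preincubated 10 min with compound; NADPH regeneration started a 60 min RT reaction. Luciferin detected by luminescence, normalized to 57 uM ketoconazole as full inhibition.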
# [2] = Confirmation and Secondary Assay for Modulators of Hemoglobin Beta Chain Splicing at IVS2 654 locus (AID 910);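 note: per-well total GFP intensity by laser scanning cytometry after 2-day treatment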
# Summary of the method: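 HeLa cells stably carrying EGFP interrupted by mutant beta-globin IVS2-654 intron (CMV-driven) were treated with compound for 2 days at 37C; corrected splicing was scored as total peak GFP intensity per well (488 nm excitation, 500-520 nm emission).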
# [3] = Confirmation and Secondary Assay for Modulators of Hemoglobin Beta Chain Splicing at IVS2 705 locus (AID 930);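 note: HeLa cells stably expressing the EGFP-705 splicing reporter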
# Summary of the method: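 HeLa cells stably carrying EGFP interrupted by mutant beta-globin IVS2-705 intron (CMV-driven) were seeded at 500 cells/well, treated next day with compound for 2 days at 37C; corrected splicing restores EGFP, read as total peak GFP intensity per well.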
# [4] = target: Ubiquitin carboxyl-terminal hydrolase 1 (Homo sapiens) (UniProt O94782); assay: Inhibitors of USP1/UAF1: Pilot qHTS (AID 504865); note: nearly all actives have a fitted effect of over 35% in size; note: potency is the fitted concentration of half-maximal effect;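 for activity change, negative = inhibition: rhodamine fluorescence freed from ubiquitin-rhodamine substrate followed over time; top concentration of the series differs between compounds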
# Summary of the method: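 Enzyme-free wells gave the negative control, while test wells held 1nM USP1/UAF1 preincubated with compound for 15 min at room temperature. Ub-Rho at 150nM final started the reaction, and fluorescence at 480/540 nm was recorded kinetically.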
# [5] = Primary qHTS for small molecule stabilizers of the endoplasmic reticulum resident proteome: Secreted ER Calcium Modulated Protein (SERCaMP) assay (AID 1508630)
# Summary of the method: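 GLuc-SERCaMP-expressing SH-SY5Y cells, pretreated 16 h with compound, are challenged with thapsigargin to empty ER calcium stores; after 4 h, coelenterazine is added directly to the medium and luminescence is imaged.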
# [6] = qHTS Assay for Lipid Storage Modulators (AID 1519; calls by dose curve); conditions: Drosophila S3 cells, BODIPY lipid droplet/cell ratio, laser cytometry, cells loaded with oleic acid
# Summary of the method: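 Cells seeded at 5,000 per well were treated with compounds over a concentration series and loaded with oleic acid (400 uM, as added). Lipid droplet fluorescence (488 nm excitation, 500-530 nm channel) was read by laser-scanning cytometry and normalized to 20 uM Triacsin C.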
# [7] = target: Rap guanine nucleotide exchange factor 3 (Homo sapiens) (UniProt O95398); assay: Confirmatory qHTS for agonist of cAMP-regulated guanine nucleotide exchange factor 3 (EPAC1) (AID 1645881);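 note: EPAC1 catalysed release of BODIPY-GDP from Rap1B seen as fluorescence loss; nearly all actives have a fitted effect of over 75% in size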
# [8] = target: Rap guanine nucleotide exchange factor 4 (Homo sapiens) (UniProt Q8WZA2); assay: Confirmatory qHTS for agonist of cAMP-regulated guanine nucleotide exchange factor 4 (EPAC2) (AID 1645884);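 note: nucleotide exchange releases bodipy-GDP from Rap1 and this lowers its fluorescence; nearly all actives have a fitted effect of over 65% in size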
# [9] = target: Rap guanine nucleotide exchange factor 4 (Homo sapiens) (UniProt Q8WZA2); assay: Confirmatory qHTS for antagonist of cAMP-regulated guanine nucleotide exchange factor 4 (EPAC2) (AID 1645885); note: nearly all actives have a fitted effect of over 25% in size
# [10] = target: Lysosomal acid glucosylceramidase (Homo sapiens) (UniProt P04062); assay: Glucocerebrosidase-p2 (AID 348; in the data active = potency below about 10 µM; note: potency is the fitted concentration of half-maximal effect); conditions: purified GBA, blue fluorogenic substrate, 40 min
# Summary of the method: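 Compounds titrated from 0.6 nM upwards against 0.2 nM enzyme in pH 5.9 citric acid/KH2PO4, taurocholate, tween-20; blue fluorogenic substrate 80 uM, 40 min room temperature, stopped and read Ex 365/Em 440 for AC50.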
# [11] = AP1 Signaling Pathway (AID 357; active = well fitted curve in either direction with a large enough effect, not every such curve was filed as active)
# Summary of the method: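 AP-1-bla ME-180 cells with beta-lactamase reporter under AP-1 response element, stimulated with EC50 EGF; compounds titrated, 5 hours at 37 degrees Celsius. CCF4 read at 460/530 nm ratio; positive and negative modulators judged by AC50.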
# [12] = target: Cytochrome P450 1A2 (Homo sapiens) (UniProt P05177); assay: p450-cyp1a2 (AID 410; calls by dose curve; note: potency is the fitted concentration of half-maximal effect)
# Summary of the method: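 20nM CYP1A2 with 100uM Luciferin-ME (at Km) in 100mM KPO4; compound preincubated 10 min, NADPH regeneration added, 60 min at room temperature. Luciferin quantified by luminescence after detection reagent; normalized to 57 uM furafylline.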
# [13] = Stat Signaling Pathway (AID 446; active = well fitted curve in either direction with a large enough effect, not every such curve was filed as active;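 note: ME-180 cervical cancer cells given 40 pM IL-6 alongside compound; SIE-controlled beta-lactamase reporter measured as 460/530 nm FRET emission ratio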)
# Summary of the method: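 Screening format detects activators and inhibitors alike: ME-180 SIE-bla cells stimulated at 40 pM IL-6 for 5 hrs with compound, then dual-emission beta-lactamase read at 405 nm excitation.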
# [14] = target: Glucocorticoid receptor (Homo sapiens) (UniProt P04150); assay: GR-EFC Redistribution (AID 451; calls by dose curve; note: potency is the fitted concentration of half-maximal effect); conditions: CHO-K1 GR-EFC translocation, beta-gal luminescence, 2 h
# Summary of the method: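 CHO-K1 cells stably expressing nuclear-localized β-gal enzyme acceptor and GR fused C-terminally to the enzyme donor fragment; ligand-driven nuclear translocation restores β-gal by complementation. Compounds titrated up to 46 uM final, 2 h at 37 °C; luminescence read.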
# [15] = target: Mitogen-activated protein kinase 10 (Mus musculus) (UniProt Q61831); assay: JNK3 AlphaScreen Assay (AID 530; active = well fitted curve in either direction with a large enough effect, not every such curve was filed as active;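 note: kinase came from lysate of stimulated human HepG2 cells; signal reports phosphorylation of biotinylated GST-cJun 1-79 at Ser73 with 10 µM ATP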)
# Summary of the method: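 Inhibitors reduce antibody binding to phosphorylated biotin-cJun, lowering AlphaScreen luminescence. Lysates from HepG2 cells pre-activated by IL-1beta plus TNF-alpha supplied JNK3; compounds were titrated.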
# [16] = target: 3',5'-cyclic-AMP phosphodiesterase 4B (Homo sapiens) (UniProt Q07343); assay: qHTS Assay for Inhibitors of PDE-IV (AID 607; active = well fitted activation curve with a large enough effect in the main read-out, with a control signal flat, not every such curve was filed as active)
# Summary of the method: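 The readout is membrane depolarisation from a cAMP-sensing CNG channel, detected with a potential dye at ex 535/em 590. Cells were HEK293-derived (endogenous PDE-IV) at 1000 cells/well, titrated up to 22.9 uM final.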
# [17] = target: Cytochrome P450 2D6 (Homo sapiens) (UniProt P10635); assay: qHTS Assay for Inhibitors and Substrates of Cytochrome P450 2D6 (AID 891); note: potency is the fitted concentration of half-maximal effect; nearly all actives have a fitted effect of over 60% in size
# Summary of the method: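 Human CYP2D6 (5 nM) with 30 uM Luciferin-ME EGE (at Km) in 100 mM KPO4, compound preincubated 10 min, then NADPH regeneration system for 60 min at room temperature. Luciferin read by luminescence; normalized to 1.43 uM quinidine.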
# [18] = measured here: cell count channel max response
# [19] = measured here: lipid channel max response
# Ubiquitin carboxyl-terminal hydrolase 1 (Homo sapiens), sequence (O94782 whole entry, looked up): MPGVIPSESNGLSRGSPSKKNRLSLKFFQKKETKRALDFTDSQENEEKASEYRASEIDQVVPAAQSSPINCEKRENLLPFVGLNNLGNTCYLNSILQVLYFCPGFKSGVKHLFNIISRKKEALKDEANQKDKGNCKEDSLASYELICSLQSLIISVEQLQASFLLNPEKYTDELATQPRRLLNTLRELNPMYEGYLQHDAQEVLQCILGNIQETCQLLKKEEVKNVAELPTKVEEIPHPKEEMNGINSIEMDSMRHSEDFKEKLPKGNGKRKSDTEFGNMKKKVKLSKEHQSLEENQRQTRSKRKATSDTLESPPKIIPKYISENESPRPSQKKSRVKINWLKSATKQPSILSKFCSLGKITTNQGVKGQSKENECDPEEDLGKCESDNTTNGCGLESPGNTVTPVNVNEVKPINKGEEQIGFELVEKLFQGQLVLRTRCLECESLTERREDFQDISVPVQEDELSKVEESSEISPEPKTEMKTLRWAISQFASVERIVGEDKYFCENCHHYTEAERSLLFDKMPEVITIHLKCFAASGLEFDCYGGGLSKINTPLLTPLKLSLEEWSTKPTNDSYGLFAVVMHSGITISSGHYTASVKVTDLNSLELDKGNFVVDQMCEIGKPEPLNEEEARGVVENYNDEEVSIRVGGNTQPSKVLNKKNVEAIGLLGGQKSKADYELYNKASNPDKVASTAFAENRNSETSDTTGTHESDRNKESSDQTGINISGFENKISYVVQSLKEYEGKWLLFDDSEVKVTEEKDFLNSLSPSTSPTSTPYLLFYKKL
# Cytochrome P450 3A4 (Homo sapiens), sequence (P08684 whole entry, looked up): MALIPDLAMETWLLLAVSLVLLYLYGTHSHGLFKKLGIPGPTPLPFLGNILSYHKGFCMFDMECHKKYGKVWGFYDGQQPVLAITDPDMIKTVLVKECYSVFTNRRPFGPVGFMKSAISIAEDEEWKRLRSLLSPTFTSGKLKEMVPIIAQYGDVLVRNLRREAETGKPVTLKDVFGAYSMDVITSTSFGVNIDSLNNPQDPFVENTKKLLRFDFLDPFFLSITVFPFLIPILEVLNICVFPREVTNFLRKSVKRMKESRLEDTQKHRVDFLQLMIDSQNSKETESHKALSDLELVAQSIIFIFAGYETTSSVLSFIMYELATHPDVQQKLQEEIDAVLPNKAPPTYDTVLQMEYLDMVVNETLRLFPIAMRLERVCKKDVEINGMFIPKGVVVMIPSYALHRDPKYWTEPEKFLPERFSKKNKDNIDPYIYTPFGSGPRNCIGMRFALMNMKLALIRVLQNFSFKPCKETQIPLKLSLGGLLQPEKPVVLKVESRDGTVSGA
# Rap guanine nucleotide exchange factor 4 (Homo sapiens), sequence (Q8WZA2 whole entry, looked up): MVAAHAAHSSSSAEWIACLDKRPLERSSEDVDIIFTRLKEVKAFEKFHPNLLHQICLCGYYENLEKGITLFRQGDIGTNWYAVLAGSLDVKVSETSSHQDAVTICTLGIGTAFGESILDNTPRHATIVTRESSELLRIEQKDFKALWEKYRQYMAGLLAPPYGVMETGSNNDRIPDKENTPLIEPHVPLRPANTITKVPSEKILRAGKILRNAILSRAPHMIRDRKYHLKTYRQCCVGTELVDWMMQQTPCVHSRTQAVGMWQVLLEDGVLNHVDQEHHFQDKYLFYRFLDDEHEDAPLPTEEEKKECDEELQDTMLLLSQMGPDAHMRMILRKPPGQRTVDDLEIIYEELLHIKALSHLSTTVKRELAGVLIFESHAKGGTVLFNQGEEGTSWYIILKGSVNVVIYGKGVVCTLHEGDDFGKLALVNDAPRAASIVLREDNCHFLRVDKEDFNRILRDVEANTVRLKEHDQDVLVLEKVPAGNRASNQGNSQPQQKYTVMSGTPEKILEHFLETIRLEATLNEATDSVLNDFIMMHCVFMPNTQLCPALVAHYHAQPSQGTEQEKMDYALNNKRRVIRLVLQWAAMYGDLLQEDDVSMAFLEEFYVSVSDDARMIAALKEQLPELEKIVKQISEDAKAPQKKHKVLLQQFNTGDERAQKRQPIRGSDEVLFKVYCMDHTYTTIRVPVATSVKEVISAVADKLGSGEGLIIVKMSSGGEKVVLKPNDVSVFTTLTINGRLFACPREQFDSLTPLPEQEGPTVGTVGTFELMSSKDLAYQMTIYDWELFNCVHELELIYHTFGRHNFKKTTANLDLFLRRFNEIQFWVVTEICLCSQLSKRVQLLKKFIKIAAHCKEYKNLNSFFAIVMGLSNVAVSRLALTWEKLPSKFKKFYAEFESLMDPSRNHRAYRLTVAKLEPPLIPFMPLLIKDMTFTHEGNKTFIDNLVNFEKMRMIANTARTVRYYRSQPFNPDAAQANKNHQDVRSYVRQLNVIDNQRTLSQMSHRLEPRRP
# Lysosomal acid glucosylceramidase (Homo sapiens), sequence (P04062 whole entry, looked up): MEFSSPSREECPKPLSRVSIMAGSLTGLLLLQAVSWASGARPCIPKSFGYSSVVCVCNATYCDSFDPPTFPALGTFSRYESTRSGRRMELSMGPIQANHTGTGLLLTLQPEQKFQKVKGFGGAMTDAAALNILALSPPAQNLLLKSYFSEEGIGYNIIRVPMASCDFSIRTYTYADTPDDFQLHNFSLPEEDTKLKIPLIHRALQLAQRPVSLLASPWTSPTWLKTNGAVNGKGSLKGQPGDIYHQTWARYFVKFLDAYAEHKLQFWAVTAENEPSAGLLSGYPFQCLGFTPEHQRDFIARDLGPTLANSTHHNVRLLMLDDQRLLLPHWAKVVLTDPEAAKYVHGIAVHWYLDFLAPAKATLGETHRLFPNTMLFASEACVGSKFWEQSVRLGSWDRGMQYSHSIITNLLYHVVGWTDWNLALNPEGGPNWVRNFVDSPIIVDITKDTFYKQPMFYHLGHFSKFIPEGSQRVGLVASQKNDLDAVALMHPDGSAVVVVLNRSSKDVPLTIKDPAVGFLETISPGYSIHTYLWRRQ
# Cytochrome P450 2D6 (Homo sapiens), sequence (P10635 whole entry, looked up): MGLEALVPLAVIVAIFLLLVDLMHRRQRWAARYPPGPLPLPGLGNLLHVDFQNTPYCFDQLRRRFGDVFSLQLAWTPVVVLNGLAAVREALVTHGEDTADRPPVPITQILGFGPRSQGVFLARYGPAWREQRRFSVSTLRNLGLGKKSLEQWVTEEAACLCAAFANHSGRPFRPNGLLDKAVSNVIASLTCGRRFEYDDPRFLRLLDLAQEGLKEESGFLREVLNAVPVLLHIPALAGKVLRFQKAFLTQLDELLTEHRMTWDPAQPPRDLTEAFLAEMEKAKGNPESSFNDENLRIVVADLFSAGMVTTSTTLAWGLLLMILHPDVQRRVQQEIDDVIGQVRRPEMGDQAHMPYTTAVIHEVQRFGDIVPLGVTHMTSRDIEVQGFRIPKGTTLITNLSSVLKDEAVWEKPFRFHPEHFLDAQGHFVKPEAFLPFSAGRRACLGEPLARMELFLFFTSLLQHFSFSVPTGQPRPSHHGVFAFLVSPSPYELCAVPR
# 3',5'-cyclic-AMP phosphodiesterase 4B (Homo sapiens), sequence (Q07343 whole entry, looked up): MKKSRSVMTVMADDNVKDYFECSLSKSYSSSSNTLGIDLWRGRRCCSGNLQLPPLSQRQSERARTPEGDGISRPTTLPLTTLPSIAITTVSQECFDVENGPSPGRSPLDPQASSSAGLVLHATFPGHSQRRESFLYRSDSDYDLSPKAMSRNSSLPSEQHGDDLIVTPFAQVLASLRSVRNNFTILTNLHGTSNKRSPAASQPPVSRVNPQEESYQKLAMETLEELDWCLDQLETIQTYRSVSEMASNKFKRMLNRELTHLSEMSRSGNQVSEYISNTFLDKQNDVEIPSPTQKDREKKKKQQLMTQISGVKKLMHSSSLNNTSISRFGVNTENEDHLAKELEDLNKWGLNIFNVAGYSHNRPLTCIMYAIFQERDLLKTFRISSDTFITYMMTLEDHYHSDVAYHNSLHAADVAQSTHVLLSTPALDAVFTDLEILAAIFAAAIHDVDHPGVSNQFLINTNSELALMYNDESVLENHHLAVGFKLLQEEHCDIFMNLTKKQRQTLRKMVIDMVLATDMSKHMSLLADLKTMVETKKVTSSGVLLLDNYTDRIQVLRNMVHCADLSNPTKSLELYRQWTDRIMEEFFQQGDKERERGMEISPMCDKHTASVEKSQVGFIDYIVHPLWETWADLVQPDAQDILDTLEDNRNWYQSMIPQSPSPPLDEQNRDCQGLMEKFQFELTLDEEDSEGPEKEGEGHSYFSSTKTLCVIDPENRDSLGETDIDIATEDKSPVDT
# Rap guanine nucleotide exchange factor 3 (Homo sapiens), sequence (O95398 whole entry, looked up): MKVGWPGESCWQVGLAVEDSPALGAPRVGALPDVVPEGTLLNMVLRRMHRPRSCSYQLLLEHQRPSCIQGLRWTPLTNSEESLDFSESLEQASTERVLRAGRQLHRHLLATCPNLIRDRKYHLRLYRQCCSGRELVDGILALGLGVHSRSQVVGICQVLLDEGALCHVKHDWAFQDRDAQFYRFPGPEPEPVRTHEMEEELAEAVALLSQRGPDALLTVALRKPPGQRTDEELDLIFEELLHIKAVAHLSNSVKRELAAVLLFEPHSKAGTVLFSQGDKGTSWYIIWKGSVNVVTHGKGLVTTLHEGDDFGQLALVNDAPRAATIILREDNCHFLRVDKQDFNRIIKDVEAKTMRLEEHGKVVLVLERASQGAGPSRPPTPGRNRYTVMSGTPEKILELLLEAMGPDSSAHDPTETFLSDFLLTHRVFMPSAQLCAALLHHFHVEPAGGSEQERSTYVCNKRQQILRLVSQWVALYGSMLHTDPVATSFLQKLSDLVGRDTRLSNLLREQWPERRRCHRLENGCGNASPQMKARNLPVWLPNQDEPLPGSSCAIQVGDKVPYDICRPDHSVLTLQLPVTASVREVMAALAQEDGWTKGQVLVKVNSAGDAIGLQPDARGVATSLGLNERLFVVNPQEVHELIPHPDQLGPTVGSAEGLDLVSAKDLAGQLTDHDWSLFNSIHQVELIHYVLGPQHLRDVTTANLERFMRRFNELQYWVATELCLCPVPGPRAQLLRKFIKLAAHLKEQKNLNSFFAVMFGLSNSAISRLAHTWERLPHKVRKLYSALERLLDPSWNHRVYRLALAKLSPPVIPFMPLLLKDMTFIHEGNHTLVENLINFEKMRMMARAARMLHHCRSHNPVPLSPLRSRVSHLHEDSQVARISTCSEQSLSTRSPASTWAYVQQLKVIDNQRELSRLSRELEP
compound,measurement,setting,value
C=C(C)C1Cc2c(ccc3c(=O)c4c(oc23)COc2cc(OC)c(OC)cc2-4)O1 (configuration not stated),Potency,[1],inactive
same,Potency,[2],inactive
same,Potency,[3],inactive
same,Potency,[4],inactive
same,outcome,[5],inactive
O=C1C=CC(=O)c2c(O)cccc21,Potency,[2],inactive
same,Potency,[3],inactive
same,"activity change, negative = inhibition",[6]; at 57.5 µM (top of the series),10.3% (inactive)
same,max response,[6]; [18],-12.3%
same,max response,[6]; [19],-1.73%
same,Potency,[4],8.91 µM (active)
same,Potency,[7],inactive
same,Potency,[8],inactive
same,Potency,[9],inactive
O=C(NC[C@@H]1CCCCN1)c1cc(OCC(F)(F)F)ccc1OCC(F)(F)F,"activity change, negative = inhibition",[6]; at 25.7 µM (top of the series),-0.787% (inactive)
same,max response,[6]; [18],-18.7%
same,max response,[6]; [19],-19.7%
CN1C[C@H](C(=O)N[C@@]2(C)O[C@@]3(O)C4CCCN4C(=O)C(Cc4ccccc4)N3C2=O)C[C@H]2c3cccc4[nH]cc(c34)C[C@H]21 (some centres not stated),"activity change, negative = inhibition",[6]; at 57.5 µM (top of the series),12.3% (inactive)
same,max response,[6]; [18],8.55%
same,max response,[6]; [19],25.1%
O=C(Oc1ccccc1)N1CCC[C@@]2(CCN(C(c3ccccc3)c3ccccc3)C2)C1,Potency,[10],> 11.4 µM (inactive)
same,outcome,[11],inactive
same,Potency,[12],25.1 µM (active)
same,outcome,[13],inactive
same,Potency,[14],> 46 µM (inactive)
same,outcome,[15],inactive
same,Potency,[16],inactive
same,Potency,[17],5.01 µM (active)
same,outcome,[5],inactive
COc1c2c(cc3c1OCO3)CC[N+](C)=C2,Potency,[1],inactive
same,Potency,[2],inactive
same,Potency,[3],inactive
same,"activity change, negative = inhibition",[6]; at 57.5 µM (top of the series),10.8% (inactive)
same,max response,[6]; [18],8.04%
same,max response,[6]; [19],18.3%
same,Potency,[4],inactive
same,outcome,[5],inactive

# Reference: PubChem BioAssay (NCATS)
